Test results reported in PubChem BioAssay (EPA / NIEHS).
Calls of active or inactive are those of the source. How the source made its calls: active means hit-call score of the fitted dose curve at least 0.9, where 1 is the maximum; inactive means score below 0.9.

experiment: ATG_VDRE_CIS: Attagene CIS-FACTORIAL HepG2 Assay for human Vitamin D Receptor Element (VDRE) (AID 2282968); conditions: HepG2 VDRE cis-reporter transcription, actives raise or lower the signal
Method: ATG_CIS is a cell-based, multiplexed-readout assay that uses HepG2, a human liver cell line, with measurements taken at 24 hours after chemical dosing in a 24-well plate.ATG_VDRE_CIS is one of 52 assay component(s) measured or calculated from the ATG_CIS assay. It is designed to make measurements of mRNA induction, a form of inducible reporter, as detected with fluorescence intensity signals by Reverse transcription polymerase chain reaction (RT-PCR) and Capillary electrophoresis technology.Data from the assay component ATG_VDRE_CIS was analyzed into 1 assay endpoint. This assay endpoint, ATG_VDRE_CIS, was analyzed with bidirectional fitting relative to DMSO as the negative control and baseline of activity. Using a type of inducible reporter, measures of mRNA for gain or loss-of-signal activity can be used to understand the reporter gene at the transcription factor-level as they relate to the gene VDR. Furthermore, this assay endpoint can be referred to as a primary readout, because this assay has produced multiple assay endpoints where this one serves a reporter gene function. To generalize the intended target to other relatable targets, this assay endpoint is annotated to the nuclear receptor intended target family, where the subfamily is non-steroidal.
Human liver HepG2 cells are transiently transfected with multiple reporter transcription units (MRTUs) in 6-well plates using FuGene 6 reagent (Roche; 3 ml FuGene/1 mg DNA). The MRTU constructs are regulated by a cis-regulating element (promoter). […] A major difference between the CIS and TRANS system is that in CIS activities of endogenous TFs are measured, whereas the TRANS assay evaluates changes in activities of exogenous, chimeric NR-Gal4 proteins. […] At the end of 24 hour incubation, total RNA was isolated using TriZol reagent (Invitrogen). The isolated RNA is then reverse-transcribed using oligo(dT) primer and Mo-MLV reverse transcriptase (Invitrogen) with DNAse I (Ambion) treatment for 30 min. The one-tenth of the produced cDNA was amplified by PCR using Taq DNA polymerase (Invitrogen) and two reporter sequence-specific primers. The PCR products were fluorescently labeled by primer extension with 6-arboxyfluorescein (6-FAM) 5'-labeled reporter sequence-specific primer (2 min at 95 C, 20 s at 68 C and 10 min at 72 C) and these products were digested with 5U of HpaI (New England Biolabs) for 2h at 37 C. The fragments were purified using Qiaquick PCR columns (Qiagen), analyzed on an ABI 3130xL genetic analyzer (Applied Biosystems) with peak positions identified by using a set of X-rhodamine (ROX)-labeled MapMarker1000 molecular weight standards (BioVentures). The raw capillary electrophoresis data was processed using Attagraph software (Attagene).

SMILES | outcome | AC50
COc1cc(C)ccc1O | inactive | 
Nc1ncnc2nc[nH]c12 | inactive | 
CC(C)=NNC(N)=S | inactive | 
Cc1ccccc1CCO | inactive | 
CC(Cl)COP(=O)(OCC(C)Cl)OCC(C)Cl (stereo not given) |  | 3.75 µM (active)
O=C(O[C@@H]1Cc2c(O)cc(O)cc2O[C@@H]1c1cc(O)c(O)c(O)c1)c1cc(O)c(O)c(O)c1 | inactive | 
NC(=O)Nc1ccccc1 | inactive | 
CCc1cccc(CC)c1 | inactive | 
CCCC=C(C=O)CC | inactive | 
CCCc1ccc(O)c(OC)c1 | inactive | 
C=CCCCCCCCCO | inactive | 
CC(C)(C)C1CCC(=O)CC1 | inactive | 
[Cl][Eu]([Cl])[Cl] | inactive | 
O=C(O)CCC(=O)O | inactive | 
CC(=O)OCC=C(C)C | inactive | 
CCc1cccc(C)c1N(C(=O)CS(=O)(=O)O)C(C)COC (stereo not given) | inactive | 
COc1ccc(C(=O)/C(Br)=C\C(=O)O)cc1 |  | 35.7 µM (active)
C=C(C)C(=O)OCCOC(=O)C(=C)C | inactive | 
O=S(=O)(O)c1ccc(Nc2nc(Nc3ccc(C=Cc4ccc(Nc5nc(Nc6ccc(S(=O)(=O)O)cc6)nc(N(CCO)CCO)n5)cc4S(=O)(=O)O)c(S(=O)(=O)O)c3)nc(N(CCO)CCO)n2)cc1 | inactive | 
C=CC(C)(O)CC/C=C(\C)CC (stereo not given) | inactive | 

SMILES | outcome | AC50
COC(=O)CC(C)CCC=C(C)C (stereo not given) | inactive | 
CC1(C)C(=O)N(CO)C(=O)N1CO | inactive | 
CC(=O)c1ccc(S(=O)(=O)NC(=O)NC2CCCCC2)cc1 | inactive | 
C=C(C)OC(C)=O | inactive | 
C=CC(=O)OCCCCCCCC(C)C | inactive | 
N#CC1(N)CCCCC1 | inactive | 
Nc1ccc(O)c([N+](=O)[O-])c1 | inactive | 
CCOC(=O)C1=NN(c2ccc(Cl)cc2Cl)C(C)(C(=O)OCC)C1 (stereo not given) | inactive | 
CCCCCCOc1ccc(N)cc1 | inactive | 
CC(C)c1ccc(O)c(C(C)C)c1 | inactive | 
COCC(=O)O | inactive | 
CCC[Si](OC)(OC)OC | inactive | 
O=C(O)/C=C/c1ccccc1 | inactive | 
C=C[C@@]1(C)CC(=O)[C@]2(O)[C@@]3(C)[C@@H](O)CCC(C)(C)[C@@H]3[C@H](O)[C@H](OC(C)=O)[C@@]2(C)O1 |  | 2.1 µM (active)
CC1(C)CC(O)CC(C)(C)N1[O] | inactive | 
CCNc1nc(NC(C)(C)C)nc(OC)n1 |  | 19.3 µM (active)
CCOB(OCC)OCC | inactive | 
C=C(C)C1CC=C(C)C(OC(C)=O)C1 (stereo not given) | inactive | 
CC(C)(CO)C(O)C(=O)NCCCO (stereo not given) | inactive | 
CC(C)[N+](C)(CCOC(=O)C1c2ccccc2Oc2ccccc21)C(C)C | inactive | 
